Data on 40 compounds can be found in PubChem BioAssay (Tox21).

Inconclusive results are not listed. Entries that show only a call come without a potency. Values without a mark were called inactive. Calls of active or inactive are those of the source. Calls come from the whole dose curve; as a rule, active = well fitted cell-killing curve with a large enough effect in the repeat runs; inconclusive = weak or mixed curves, or effect the other way; inactive = flat fitted curve, though single readings scatter.
Potency is the fitted concentration of half-maximal effect.

This test can be described thus: Human pregnane X receptor (PXR) small molecule agonists, qHTS cell viability counter screen (AID 1346977). Note: nearly all actives have a fitted effect of over 50% in size. The note with it: PXR-Luc HepG2 viability, CellTiter-Fluor, 24 h; series mostly up to 92.4 µM. The source says:
U.S. Tox21 Program National Center for Advancing Translational Sciences [NCATS] NIH Chemical Genomics Center [NCGC] U.S. Environmental Protection Agency [EPA] National Institutes of Environmental Health Sciences [NIEHS] National Toxicology Program [NTP] U.S. Food and Drug Administration [FDA] Tox21 Assay Overview: The human pregnane X receptor (hPXR) regulates the expression of several drug metabolizing enzymes and induction of these proteins is a major mechanism for developing drug resistance in cancer. One such key enzyme catalyzing the drug metabolism is cytochrome P450 3A4 (CYP3A4). Changes in CYP3A4 expression affect drug metabolism, thereby reducing the therapeutic efficacy and altering toxicological response to a drug and which finally causes adverse drug interaction. To screen Tox21 libraries for compounds that activate hPXR-mediated CYP3A4 gene expression, PXR-Luc HepG2 cells were used. Also cytotoxicity of the compounds was tested in parallel by measuring the cell viability using CellTiter-Fluor assay system in the same wells.
Tox21 Assay Protocol Summary: PXR-Luc HepG2 cells were dispensed at 2,000 per well in 5uL of assay medium containing 5% charcoal-stripped FBS into white solid bottom 1536-well plates (Corning Life Sciences, Corning, NY) using a Multidrop Combi (Thermo Scientific, Waltham, MA) dispenser. The assay plates were incubated at 37 C and 5% CO2 for 5hr, and then 23nL of compounds dissolved in DMSO and positive control were transferred using a Pintool station (Wako, San Diego, CA). The assay plates were incubated at 37C and 5% CO2 for 24hr. For cytotoxicity read, after 23hr incubation at 37C, 1uL CellTiter-Fluor reagent (Promega Corporation, Madison, WI) was added to each well of the assay plates using Flying Reagent Dispenser (FRD, Aurora Discovery, San Diego, CA). After 1hr incubation at 37C and 5% CO2, the fluorescence signal was quantified using a ViewLux plate reader (PerkinElmer, Shelton, CT).
On the technique in general: Quantitative high-throughput screening tests each substance at several concentrations.
`Cc1nccn1-c1ccc(Sc2cccc(C3(C(N)=O)CCOCC3)c2)cc1`: the Potency was 8.63 µM (active).

On to `CC(=O)[C@H]1CC[C@H]2[C@@H]3C[C@H](C)C4=CC(=O)CC[C@]4(C)[C@H]3[C@@H](O)C[C@]12C`, for which the Potency result was “inactive”.

Turning to `COc1cc2ncnc(Nc3ccc(F)c(Cl)c3)c2cc1OCCCN1CCOCC1`, the Potency is 23.7 µM (active).

With `CC(C)(C)CC(C)(C)c1ccc(OCCO)cc1`, the Potency is 27.1 µM (active).

In the case of `CC(=O)Oc1ccc2c(c1)CC[C@@H]1[C@@H]2CC[C@]2(C)[C@@H](O)CC[C@@H]12`, the Potency entry is “inactive”.

Turning to `O=C(CS)OCCOC(=O)CS`, the Potency result is “inactive”.

As for `O=C(O)c1c(O)c(-c2ccccc2)nc2ccccc12`, the Potency result was “inactive”.

As to `O=C(C(=O)c1ccccc1)c1ccccc1`, the Potency entry is “inactive”.

With `CCC(C)(C)C1CCC(O)CC1` (stereo not given), the Potency result was “inactive”.

As for `CC(C)CCCC(=O)O`, the Potency entry is “inactive”.

As for `CCOC(=O)CC(=O)C(=O)OCC`, the Potency entry is “inactive”.

As for `CC(=O)N(c1onc(C)c1C)S(=O)(=O)c1ccc(N)cc1`, the Potency result is “inactive”.

Take `CC(C)OCC1CO1` (stereo not given): the Potency entry was “inactive”.

Take `O=C(CCCCCCC(=O)Nc1ccccc1)NO`: the Potency is 8.41 µM (active).

As for `COC(=O)[C@@H]1CC2=CC(=O)CC[C@]2(C)[C@@]23O[C@@H]2C[C@@]2(C)[C@@H](CC[C@@]24CCC(=O)O4)[C@H]13`, the Potency entry was “inactive”.

For the compound `O=C(N[C@@H](c1ccccc1)[C@@H]1CCCCN1)c1cccc(C(F)(F)F)c1Cl`, the Potency is 54.5 µM (active).

Regarding `Oc1ccc(Nc2ccccc2)cc1`, the Potency result was “inactive”.

Take `CC1=C(C=O)C(C)(C)CCC1`: the Potency result was “inactive”.

On to `CC(C)=CC=O`, for which the Potency result was “inactive”.

As to `C=CCCCCCCCCCCCCCCCC`, the activity change, negative = cytotoxicity is 0.0327% [at 8.39 µM].

For the compound `CC(N)CN` (stereo not given), the Potency result is “inactive”.

Turning to `CCC(C(=O)OCCOCCN(CC)CC)c1ccccc1` (stereo not given), the Potency entry was “inactive”.

`CC1(C)C(=O)N(Br)C(=O)N1Cl`: the Potency entry is “inactive”.

Regarding `OCCSc1ccccc1`, the Potency result was “inactive”.

Take `CC(CCO)CCc1ccccc1` (stereo not given): the Potency result is “inactive”.

Turning to `OC/C(Br)=C(\Br)CO`, the Potency result was “inactive”.

For the compound `CO/N=C1\CN(c2nc3c(cc2F)c(=O)c(C(=O)O)cn3C2CC2)CC1CN` (stereo not given), the Potency result is “inactive”.

Take `C=CCNc1nc(NCC=C)nc(N2CCN(C(c3ccc(F)cc3)c3ccc(F)cc3)CC2)n1`: the Potency result is “inactive”.

On to `COc1cc2c(cc1OC)-c1cc(=Nc3c(C)cc(C)cc3C)n(C)c(=O)n1CC2`, for which the Potency result was “inactive”.

As to `CCCCC(CC)C(=O)OCCOCCOCCOCCOC(=O)C(CC)CCCC` (stereo not given), the Potency result is “inactive”.

Consider `CCOCCn1c(C2CCN(CCc3ccc(C(C)(C)C(=O)O)cc3)CC2)nc2ccccc21`, for which the Potency result was “inactive”.

As for `COc1cc2c(N3CCN(C(=O)Nc4ccc(OC(C)C)cc4)CC3)ncnc2cc1OCCCN1CCCCC1`, the Potency is 23.7 µM (active).

In the case of `COc1cc2[nH]c(=O)[nH]c(=O)c2cc1OC`, the Potency entry is “inactive”.

On to `C[C@]12CCC(=O)C=C1C=C[C@@H]1[C@@H]2CC[C@@]2(C)[C@H]1CC[C@@]21CCC(=O)O1`, for which the Potency entry was “inactive”.

As for `CC(C)C(=O)O`, the Potency entry was “inactive”.

For `CO[C@H]1C=CO[C@@]2(C)Oc3c(C)c(O)c4c(O)c(c5c(c4c3C2=O)=NC2(CCN(CC(C)C)CC2)N=5)NC(=O)/C(C)=C\C=C/[C@H](C)[C@H](O)[C@@H](C)[C@@H](O)[C@@H](C)[C@H](OC(C)=O)[C@@H]1C`, the Potency is 30 µM (active).

Consider `CO[C@H]1O[C@H](CO)[C@@H](O)[C@H](O)[C@H]1O`, for which the Potency entry was “inactive”.

Regarding `Oc1cc(O)c(Cl)cc1Cl`, the Potency result is “inactive”.

Consider `O=C(CCCN1CCN(c2ccc(F)cc2)CC1)NC1c2ccccc2CSc2ccccc21` (stereo not given), for which the Potency was 21.1 µM (active).

Turning to `CC1=NN(c2ccc(C(=O)O)cc2)C(=O)C1`, the Potency entry is “inactive”.
